Measurements from the supplement of paper PMC10849652.
About 7,900 targets were measured; listed, in parts, are those with a hit and a random draw of the rest. About 0.6% of all pairs of compound and target were hits.

What follows are targets tested with Cc1cc(Nc2cc(CN3CCOCC3)c3nc(C)c(Cc4ccc(Cl)cc4F)n3n2)n[nH]1 [gandotinib] (assay: log2 fold change, soluble protein after heating vs DMSO (PISA); higher = thermal stabilisation; K562 cells, 10 uM, 30 min; active = over 0.2 and 3.5 SD of the protein, either way, in both replicates (recomputed)).
Summary of the method: (§1)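 K562 cells at 2×10^6 cells/mL were treated with 10 μM compound for 30 min. Aliquots were heated for 3 min across 48°C-58°C, pooled, and extracted in PBS with 0.5% NP-40 at 4°C; soluble protein was the supernatant after 21,000xg for 90 min. Soluble protein was quantified by TMTpro 16plex LC-MS/MS with channel sums equalised, and reported as log2 fold change in thermal stability against DMSO controls, with values from duplicates.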

Sequence of UniProt P19397 (P19397 whole entry, looked up): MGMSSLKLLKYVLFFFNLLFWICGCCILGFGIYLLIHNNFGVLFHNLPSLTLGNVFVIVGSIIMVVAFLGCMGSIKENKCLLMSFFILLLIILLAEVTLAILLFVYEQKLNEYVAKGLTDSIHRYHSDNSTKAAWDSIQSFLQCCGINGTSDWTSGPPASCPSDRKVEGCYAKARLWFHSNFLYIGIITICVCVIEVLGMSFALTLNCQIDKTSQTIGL
Sequence of UniProt O14578 (O14578 whole entry, looked up): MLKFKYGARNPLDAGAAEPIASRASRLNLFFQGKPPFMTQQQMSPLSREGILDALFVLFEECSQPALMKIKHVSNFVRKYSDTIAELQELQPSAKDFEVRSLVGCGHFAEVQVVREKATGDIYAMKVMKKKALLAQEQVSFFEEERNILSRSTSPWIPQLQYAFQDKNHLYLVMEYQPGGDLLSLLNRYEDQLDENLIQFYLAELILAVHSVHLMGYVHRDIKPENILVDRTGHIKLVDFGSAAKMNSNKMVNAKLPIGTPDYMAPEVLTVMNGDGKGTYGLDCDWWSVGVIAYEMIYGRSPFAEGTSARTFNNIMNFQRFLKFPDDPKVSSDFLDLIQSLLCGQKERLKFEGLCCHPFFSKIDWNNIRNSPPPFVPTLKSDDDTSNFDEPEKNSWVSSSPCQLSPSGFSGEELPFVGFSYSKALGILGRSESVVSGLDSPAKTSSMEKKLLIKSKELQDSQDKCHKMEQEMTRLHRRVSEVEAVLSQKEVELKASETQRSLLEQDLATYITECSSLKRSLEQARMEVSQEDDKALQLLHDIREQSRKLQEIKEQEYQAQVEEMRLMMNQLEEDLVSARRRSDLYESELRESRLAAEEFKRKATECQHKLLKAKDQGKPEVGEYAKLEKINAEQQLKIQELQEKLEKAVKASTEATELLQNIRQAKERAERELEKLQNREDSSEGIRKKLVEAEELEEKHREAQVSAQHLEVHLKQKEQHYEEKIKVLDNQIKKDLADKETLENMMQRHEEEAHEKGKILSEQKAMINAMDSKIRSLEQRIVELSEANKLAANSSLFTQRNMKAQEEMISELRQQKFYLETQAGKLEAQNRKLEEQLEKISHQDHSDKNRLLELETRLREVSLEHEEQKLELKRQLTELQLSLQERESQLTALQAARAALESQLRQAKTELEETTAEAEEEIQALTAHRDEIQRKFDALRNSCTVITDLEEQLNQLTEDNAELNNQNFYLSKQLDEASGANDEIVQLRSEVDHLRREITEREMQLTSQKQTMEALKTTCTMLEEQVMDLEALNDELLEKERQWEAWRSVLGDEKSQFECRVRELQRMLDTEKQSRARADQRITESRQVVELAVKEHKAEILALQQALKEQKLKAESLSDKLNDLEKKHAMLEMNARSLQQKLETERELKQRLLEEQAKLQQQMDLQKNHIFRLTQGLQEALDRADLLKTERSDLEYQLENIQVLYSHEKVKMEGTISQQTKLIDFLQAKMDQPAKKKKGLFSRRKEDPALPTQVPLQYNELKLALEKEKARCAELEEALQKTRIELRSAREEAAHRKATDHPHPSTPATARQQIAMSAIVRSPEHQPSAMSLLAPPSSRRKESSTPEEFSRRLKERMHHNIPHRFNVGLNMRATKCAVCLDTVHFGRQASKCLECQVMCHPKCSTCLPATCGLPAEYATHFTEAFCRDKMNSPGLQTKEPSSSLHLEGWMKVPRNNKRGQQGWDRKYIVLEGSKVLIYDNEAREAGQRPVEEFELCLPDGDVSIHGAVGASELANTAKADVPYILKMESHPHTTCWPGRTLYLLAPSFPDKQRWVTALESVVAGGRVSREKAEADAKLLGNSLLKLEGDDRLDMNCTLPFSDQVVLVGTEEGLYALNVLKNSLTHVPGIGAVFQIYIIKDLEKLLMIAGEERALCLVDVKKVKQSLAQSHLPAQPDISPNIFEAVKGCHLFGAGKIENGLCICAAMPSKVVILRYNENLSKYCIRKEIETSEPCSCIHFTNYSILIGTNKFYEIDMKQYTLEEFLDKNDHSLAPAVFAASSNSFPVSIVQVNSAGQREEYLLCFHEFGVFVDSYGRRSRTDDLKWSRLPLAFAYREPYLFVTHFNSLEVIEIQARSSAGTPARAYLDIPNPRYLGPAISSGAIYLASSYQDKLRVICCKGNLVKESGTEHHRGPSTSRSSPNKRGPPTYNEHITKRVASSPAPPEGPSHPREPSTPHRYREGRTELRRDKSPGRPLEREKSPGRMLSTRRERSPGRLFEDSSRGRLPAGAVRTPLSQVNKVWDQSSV
Sequence of UniProt Q8NHZ8 (Q8NHZ8 whole entry, looked up): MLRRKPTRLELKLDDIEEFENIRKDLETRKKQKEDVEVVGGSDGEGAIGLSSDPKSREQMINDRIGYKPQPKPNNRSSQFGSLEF
Sequence of UniProt O95319 (O95319 whole entry, looked up): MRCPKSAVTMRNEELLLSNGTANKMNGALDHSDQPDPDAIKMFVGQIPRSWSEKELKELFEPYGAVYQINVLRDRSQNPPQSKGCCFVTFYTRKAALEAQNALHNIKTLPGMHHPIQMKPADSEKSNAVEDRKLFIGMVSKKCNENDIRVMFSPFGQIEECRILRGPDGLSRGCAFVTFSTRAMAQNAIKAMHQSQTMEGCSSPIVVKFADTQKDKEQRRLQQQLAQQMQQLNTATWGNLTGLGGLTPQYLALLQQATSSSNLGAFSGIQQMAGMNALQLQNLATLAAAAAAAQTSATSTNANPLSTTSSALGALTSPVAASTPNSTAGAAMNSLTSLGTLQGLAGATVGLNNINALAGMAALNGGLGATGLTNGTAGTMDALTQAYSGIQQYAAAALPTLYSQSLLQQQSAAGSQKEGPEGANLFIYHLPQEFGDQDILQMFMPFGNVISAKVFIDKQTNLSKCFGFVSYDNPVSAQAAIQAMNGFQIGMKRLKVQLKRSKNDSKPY
Sequence of UniProt Q14004 (Q14004 whole entry, looked up): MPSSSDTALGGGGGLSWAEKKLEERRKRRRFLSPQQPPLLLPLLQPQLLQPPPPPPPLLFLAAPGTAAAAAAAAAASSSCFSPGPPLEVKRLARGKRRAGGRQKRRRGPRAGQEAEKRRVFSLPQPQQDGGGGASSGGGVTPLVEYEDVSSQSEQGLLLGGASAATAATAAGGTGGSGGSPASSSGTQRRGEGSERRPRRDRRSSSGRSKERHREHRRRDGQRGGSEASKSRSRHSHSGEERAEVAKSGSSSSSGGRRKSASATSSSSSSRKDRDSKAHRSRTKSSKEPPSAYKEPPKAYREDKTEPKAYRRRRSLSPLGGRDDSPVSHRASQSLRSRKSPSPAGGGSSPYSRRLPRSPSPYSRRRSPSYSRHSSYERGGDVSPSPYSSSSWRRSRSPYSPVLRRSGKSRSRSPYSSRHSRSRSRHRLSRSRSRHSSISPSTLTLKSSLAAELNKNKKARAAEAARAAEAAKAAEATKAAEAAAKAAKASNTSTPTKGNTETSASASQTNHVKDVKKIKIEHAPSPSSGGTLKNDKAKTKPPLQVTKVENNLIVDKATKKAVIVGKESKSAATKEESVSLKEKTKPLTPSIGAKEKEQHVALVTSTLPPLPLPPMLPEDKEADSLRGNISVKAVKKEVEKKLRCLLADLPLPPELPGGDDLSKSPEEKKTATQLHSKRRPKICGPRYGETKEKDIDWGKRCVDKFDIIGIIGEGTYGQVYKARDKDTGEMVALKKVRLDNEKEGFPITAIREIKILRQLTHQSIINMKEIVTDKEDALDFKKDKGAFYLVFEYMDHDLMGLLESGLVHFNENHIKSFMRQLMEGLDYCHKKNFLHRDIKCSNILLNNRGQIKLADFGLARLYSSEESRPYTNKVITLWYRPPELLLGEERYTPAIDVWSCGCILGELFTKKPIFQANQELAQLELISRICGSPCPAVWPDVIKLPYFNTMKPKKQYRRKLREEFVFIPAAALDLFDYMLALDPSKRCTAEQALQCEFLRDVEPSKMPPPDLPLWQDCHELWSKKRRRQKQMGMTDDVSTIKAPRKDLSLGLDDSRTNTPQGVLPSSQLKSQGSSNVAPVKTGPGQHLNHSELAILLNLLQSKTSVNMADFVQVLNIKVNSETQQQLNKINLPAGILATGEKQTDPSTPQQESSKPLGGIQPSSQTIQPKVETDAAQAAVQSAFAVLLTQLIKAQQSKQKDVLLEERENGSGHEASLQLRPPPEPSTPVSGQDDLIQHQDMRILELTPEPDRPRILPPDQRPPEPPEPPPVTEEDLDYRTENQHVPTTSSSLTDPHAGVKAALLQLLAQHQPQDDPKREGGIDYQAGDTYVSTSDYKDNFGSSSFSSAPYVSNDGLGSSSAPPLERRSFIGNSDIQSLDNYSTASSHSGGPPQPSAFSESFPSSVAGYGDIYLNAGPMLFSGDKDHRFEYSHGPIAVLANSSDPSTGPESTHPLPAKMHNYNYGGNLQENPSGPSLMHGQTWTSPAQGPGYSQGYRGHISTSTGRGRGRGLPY
Sequence of UniProt Q99807 (Q99807 whole entry, looked up): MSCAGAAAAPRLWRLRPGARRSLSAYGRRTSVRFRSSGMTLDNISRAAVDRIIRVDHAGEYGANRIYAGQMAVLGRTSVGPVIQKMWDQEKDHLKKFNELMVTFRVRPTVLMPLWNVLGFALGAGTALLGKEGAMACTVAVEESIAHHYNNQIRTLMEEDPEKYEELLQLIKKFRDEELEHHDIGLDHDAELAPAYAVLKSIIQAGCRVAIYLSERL
Sequence of UniProt Q8IUI8 (Q8IUI8 whole entry, looked up): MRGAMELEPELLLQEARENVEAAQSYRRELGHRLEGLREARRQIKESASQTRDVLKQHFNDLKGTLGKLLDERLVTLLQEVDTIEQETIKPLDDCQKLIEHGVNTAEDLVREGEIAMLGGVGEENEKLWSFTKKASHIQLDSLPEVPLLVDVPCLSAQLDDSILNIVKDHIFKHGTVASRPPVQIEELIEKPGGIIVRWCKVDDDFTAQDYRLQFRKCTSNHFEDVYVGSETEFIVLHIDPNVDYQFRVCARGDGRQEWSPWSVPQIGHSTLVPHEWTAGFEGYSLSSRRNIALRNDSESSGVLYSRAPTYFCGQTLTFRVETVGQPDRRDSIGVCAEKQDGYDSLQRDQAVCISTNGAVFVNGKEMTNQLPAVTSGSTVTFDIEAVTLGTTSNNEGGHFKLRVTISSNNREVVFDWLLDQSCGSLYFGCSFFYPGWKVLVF

| Target | log2 fold change |
| --- | --- |
| CNDP2 (UniProt Q96KP4) | 0.072 (inactive) |
| CSNK1A1 (UniProt P48729) | 0.014 (inactive) |
| CNTN4 (UniProt Q8IWV2) | 0.144 (inactive) |
| CRLF3 (UniProt Q8IUI8) | 0.016 (inactive) |
| CDC123 (UniProt O75794) | 0.044 (inactive) |
| CPT1A (UniProt P50416) | 0.211 (inactive) |
| CERS2 (UniProt Q96G23) | -0.203 (inactive) |
| COQ7 (UniProt Q99807) | -0.359 (active) |
| CELF2 isoform 3 (UniProt O95319) | -0.027 (inactive) |
| COPS8 (UniProt Q99627) | 0.048 (inactive) |
| CBX1 (UniProt P83916) | 0.004 (inactive) |
| CDK5RAP3 isoform 4 (UniProt Q96JB5) | -0.051 (inactive) |
| CD53 (UniProt P19397) | -0.016 (inactive) |
| CCNK isoform 4 (UniProt O75909) | 0.324 (active) |
| COPS4 (UniProt Q9BT78) | 0.022 (inactive) |
| COASY isoform 2 (UniProt Q13057) | -0.058 (inactive) |
| CDKN2AIP (UniProt Q9NXV6) | -0.012 (inactive) |
| CDK6 (UniProt Q00534) | -0.009 (inactive) |

| Target | log2 fold change |
| --- | --- |
| CHCHD1 (UniProt Q96BP2) | -0.085 (inactive) |
| CLUH (UniProt O75153) | -0.037 (inactive) |
| CALCOCO2 isoform 4 (UniProt Q13137) | 0.071 (inactive) |
| COMT (UniProt P21964) | 0.031 (inactive) |
| COPS3 (UniProt Q9UNS2) | -0.087 (inactive) |
| CHERP (UniProt Q8IWX8) | -0.047 (inactive) |
| CPSF6 isoform 2 (UniProt Q16630) | -0.034 (inactive) |
| CDK13 (UniProt Q14004) | -0.414 (active) |
| COMMD2 (UniProt Q86X83) | -0.029 (inactive) |
| CDC26 (UniProt Q8NHZ8) | -0.033 (inactive) |
| CLCN3 isoform 2 (UniProt P51790) | 0.02 (inactive) |
| CAMKK2 (UniProt Q96RR4) | -0.221 (inactive) |
| CHKA (UniProt P35790) | 0.009 (inactive) |
| CSTF3 (UniProt Q12996) | 0 (inactive) |
| CD55 isoform 7 (UniProt P08174) | 0.052 (inactive) |
| CSNK2A1 (UniProt P68400) | 0.043 (inactive) |
| CIT isoform 4 (UniProt O14578) | -0.001 (inactive) |

These targets were tested with Cc1cc(Nc2cc(N3CCN(C)CC3)nc(Sc3ccc(NC(=O)C4CC4)cc3)n2)n[nH]1 [tozasertib] in the same assay as above.
Summary of the method: as §1

| Target | log2 fold change |
| --- | --- |
| CNDP2 (UniProt Q96KP4) | -0.02 (inactive) |
| CSNK1A1 (UniProt P48729) | -0.034 (inactive) |
| CNTN4 (UniProt Q8IWV2) | -0.051 (inactive) |
| CRLF3 (UniProt Q8IUI8) | 0.021 (inactive) |
| CDC123 (UniProt O75794) | -0.049 (inactive) |
| CPT1A (UniProt P50416) | 0.161 (inactive) |
| CERS2 (UniProt Q96G23) | -0.049 (inactive) |
| COQ7 (UniProt Q99807) | -0.05 (inactive) |
| CELF2 isoform 3 (UniProt O95319) | -0.054 (inactive) |
| COPS8 (UniProt Q99627) | 0.028 (inactive) |
| CBX1 (UniProt P83916) | 0.06 (inactive) |
| CDK5RAP3 isoform 4 (UniProt Q96JB5) | 0.015 (inactive) |
| CD53 (UniProt P19397) | -0.165 (inactive) |
| CCNK isoform 4 (UniProt O75909) | 0.157 (inactive) |
| COPS4 (UniProt Q9BT78) | 0.036 (inactive) |
| COASY isoform 2 (UniProt Q13057) | -0.031 (inactive) |
| CDKN2AIP (UniProt Q9NXV6) | -0.024 (inactive) |
| CDK6 (UniProt Q00534) | 0.001 (inactive) |

| Target | log2 fold change |
| --- | --- |
| CHCHD1 (UniProt Q96BP2) | -0.045 (inactive) |
| CLUH (UniProt O75153) | -0.024 (inactive) |
| CALCOCO2 isoform 4 (UniProt Q13137) | 0.115 (inactive) |
| COMT (UniProt P21964) | -0.028 (inactive) |
| COPS3 (UniProt Q9UNS2) | 0 (inactive) |
| CHERP (UniProt Q8IWX8) | 0.08 (inactive) |
| CPSF6 isoform 2 (UniProt Q16630) | -0.03 (inactive) |
| CDK13 (UniProt Q14004) | -0.118 (inactive) |
| COMMD2 (UniProt Q86X83) | 0.082 (inactive) |
| CDC26 (UniProt Q8NHZ8) | 0.096 (inactive) |
| CLCN3 isoform 2 (UniProt P51790) | 0.002 (inactive) |
| CAMKK2 (UniProt Q96RR4) | 0.15 (inactive) |
| CHKA (UniProt P35790) | -0.013 (inactive) |
| CSTF3 (UniProt Q12996) | -0.021 (inactive) |
| CD55 isoform 7 (UniProt P08174) | 0.067 (inactive) |
| CSNK2A1 (UniProt P68400) | -0.004 (inactive) |
| CIT isoform 4 (UniProt O14578) | 0.093 (inactive) |
